Measured values reported in PubChem BioAssay AID504329 (Southern Research Specialized Biocontainment Screening …, 2011).
Screen size: about 340,000 compounds; about 1,000 (0.29%) were called active. These entries were drawn from the full list. Entries with a potency or affinity are not part of this list. Unmarked numbers belong to inactive results. Rule as the data show it: inconclusive = inhibition above about 27% without an active follow-up result; inactive = below that.

Assay: H1N1 influenza NS1A inhibitors, functional cell based assay (AID 504329)
Conditions: percent inhibition, at 12.5 µM, stronger effect = higher value

SMILES | inhibition
Cn1nc(C(C)(C)C)cc1C(=O)NNC(=O)c1ccc(C(F)(F)F)cc1 | -21.4%
O=C(NNc1cccc(Cl)n1)c1ccccc1CC[N+](=O)[O-] | -1.98%
CCn1nc(NS(=O)(=O)c2ccc([N+](=O)[O-])cc2)c2cc3ccccc3nc21 | 4.22%
CCC(C)(C)C1CCC2(CC1)NC(=O)N(CC(=O)N(C)Cc1ccc3c(c1)OCCO3)C2=O (centres undefined) | -14.3%
CCN1C(=O)/C(=c2\o/c(=C3\C=Cc4ccccc4N3CC)c(=O)n2CC)SC1=S | 19.6%
CCN1/C(=C2\C(=O)N(C)C(=S)N2C)C=Cc2ccccc21 | 6.98%
O=C(NCCO)Nc1ccc(Cl)cc1 | 0.44%
Cc1ccc(S(=O)(=O)CCC(=O)Nc2nccs2)cc1 | 6.51%
O=C(Cc1c[nH]c2ccccc12)NNCc1ccc(N(CCCl)CCCl)cc1 | 14.4%
Oc1[nH]c2ccccc2c1N=Nc1ccc(F)cc1 | -3.37%
O=C(O)c1ccc(N=Nc2c(O)[nH]c3ccccc23)cc1 | -7.55%
O=C(Cc1ccc(Cl)c(Cl)c1)N1CCOCC1 | -9.69%
O=C(N/N=C/c1cccc([N+](=O)[O-])c1O)C(O)(c1ccccc1)c1ccccc1 | -8.83%
Cc1ccc(C(=O)N/N=C\c2ccccc2[N+](=O)[O-])cn1 | 4.04%
Cc1cc([N+](=O)[O-])cc(/C=N\NC(=O)C2COc3ccccc3O2)c1O (centres undefined) | 19.3%
O=C(N/N=C/c1ccccc1[N+](=O)[O-])c1cccs1 | -0.41%
O=C(N/N=C\c1cc2c(cc1[N+](=O)[O-])OCO2)c1cccs1 | -1.36%
Cc1cc(C(=O)N/N=C/c2cc(Cl)cc([N+](=O)[O-])c2O)n[nH]1 | -7.04%
CCNC(=S)N(Cc1ccc2c(c1)OCO2)C1CC(=O)N(c2ccc(OC)cc2)C1=O (centres undefined) | -4.24%
O=C(NCCN1CCOCC1)C(=O)NCc1ccco1 | -2.57%
CC1CCC(NC(=O)CSc2nncs2)CC1 (centres undefined) | 1.05%
Cc1cc2nc(-c3ccc(SCC(=O)Nc4ccc(S(=O)(=O)NC5CC5)cc4)nc3)[nH]c2cc1C | -2.72%
C=CCOc1ccccc1/C=C/C(=O)O | 1.54%
CC(=O)c1ccc(N(C)C)c2c(N(C)C)cccc12 | -6.19%
CN(C)c1cccc2c(/C=N/O)ccc(N(C)C)c12 | 5.22%
Cc1ccc(-n2nc(C)c3c2OC(N)=C(C#N)C3c2ccco2)cc1 (centres undefined) | 15.8%
Cc1nn(-c2ccccc2)c2c1C(c1ccccc1)C(C#N)=C(N)O2 (centres undefined) | -4.13%
Cc1ccc(-n2nc(C)c3c2OC(N)=C(C#N)C3c2ccncc2)cc1 (centres undefined) | -2%
Cc1nn(-c2ccccc2)c2c1C(c1cccs1)C(C#N)=C(N)O2 (centres undefined) | 11.8%
